Results as given in PubChem BioAssay (EPA / NIEHS).
Inconclusive results are not listed. Calls of active or inactive are those of the source. Rule for the calls, unless noted: active = hit-call score of the fitted dose curve at least 0.9, where 1 is the maximum; inactive = score below 0.9.

Columns and labels:
[1] = BSK_4H_Eotaxin3: BioMAP Diversity Plus: 4H Assay for Eotaxin 3 Biomarker Activity (AID 2283000); details: primary human endothelial cells (HUVEC); actives raise or lower the signal
Method in brief: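 HUVEC, 24 h post-dose, ELISA for Eotaxin-3/CCL26. Gain or loss of signal fitted bidirectionally vs DMSO baseline.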

[2] = target: human Peroxisome Proliferator-activated Receptor alpha (PPARa), PPARA (gene 5465) (UniProt Q07869); assay: ATG_PPARa_TRANS: Attagene TRANS-FACTORIAL HepG2 Assay for human Peroxisome Proliferator-activated Receptor alpha (PPARa) (AID 2283001; active = hit-call score of the fitted dose curve at least 0.9, where 1 is the maximum)
Method in brief: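 HepG2 cells transiently transfected with multiplexed GAL4-UAS reporter units and chimeric NR-Gal4 constructs were dosed for 24 h. Reporter mRNA was measured by RT-PCR with fluorescent labelling and capillary electrophoresis; gain of signal fitted against DMSO.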

[3] = read-out: Intercellular Adhesion Molecule 1 (ICAM1), ICAM1 (gene 3383); assay: BSK_3C_ICAM1: BioMAP Diversity Plus: 3C Assay for Intercellular Adhesion Molecule 1 (ICAM1) Biomarker Activity (AID 2283003); details: primary human endothelial cells (HUVEC); actives raise or lower the signal
Method in brief: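 Human vascular endothelial primary cells, 3C conditions, 24 h treatment. ICAM-1 by ELISA.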

[4] = BSK_3C_Proliferation: Cell Proliferation Assessment in the BioMAP Diversity Plus: 3C Assay (AID 2283006); details: primary human endothelial cells (HUVEC);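 for AC50: potency may reflect either rise or fall in cell number versus DMSO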
Method in brief: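 Proliferation of human vascular endothelial primary cells after 48 h dosing, quantified as SRB-stained protein at 560 nm relative to DMSO.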

[5] = target: Peroxisome proliferator-activated receptor gamma (Homo sapiens) (UniProt P37231); assay: ATG_PPARg_TRANS: Attagene TRANS-FACTORIAL HepG2 Assay for human Peroxisome Proliferator-activated Receptor-gamma (PPARg) (AID 2283007; active = hit-call score of the fitted dose curve at least 0.9, where 1 is the maximum)
Method in brief: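 A TRANS-format multiplexed reporter assay measures activity of an exogenous chimeric NR-Gal4 protein in HepG2 cells. After 24 h of chemical exposure, reporter transcripts are amplified, fluorescently labelled and sized by capillary electrophoresis, with gain of signal scored against DMSO.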

[6] = target: Nuclear receptor subfamily 1 group I member 2 (Homo sapiens) (UniProt O75469); assay: ATG_PXR_TRANS: Attagene TRANS-FACTORIAL HepG2 Assay for human Pregnane X Receptor (PXR) (AID 2283008; active = hit-call score of the fitted dose curve at least 0.9, where 1 is the maximum)
Method in brief: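 Read-out is fluorescence of labelled reporter cDNA fragments separated by capillary electrophoresis after RT-PCR and HpaI digestion. Source: HepG2 cells carrying PXR-GAL4/UAS reporter constructs, treated 24 h; activity fitted upward relative to DMSO.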

[7] = target: human Retinoic Acid Receptor gamma (RARg), RARG (gene 5916) (UniProt P13631); assay: ATG_RARg_TRANS: Attagene TRANS-FACTORIAL HepG2 Assay for human Retinoic Acid Receptor gamma (RARg) (AID 2283009; active = hit-call score of the fitted dose curve at least 0.9, where 1 is the maximum)
Method in brief: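 HepG2, RARg-GAL4 TRANS system, 24 h exposure; reporter mRNA by RT-PCR + CE fluorescence; increase over DMSO.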

[8] = target: human RAR-related Orphan Receptor beta (RORb), RORB (gene 6096) (UniProt Q92753); assay: ATG_RORb_TRANS: Attagene TRANS-FACTORIAL HepG2 Assay for human RAR-related Orphan Receptor beta (RORb) (AID 2283010; active = hit-call score of the fitted dose curve at least 0.9, where 1 is the maximum)
Method in brief: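 In this TRANS-format test, human HepG2 cells express chimeric NR-Gal4 fusion proteins driving GAL4-UAS reporters. After 24 h dosing, reporter transcripts are measured by fluorescent RT-PCR/capillary electrophoresis, with DMSO as negative control.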

[9] = target: human Retinoid X Receptor beta (RXRb), RXRB (gene 6257) (UniProt P28702); assay: ATG_RXRb_TRANS: Attagene TRANS-FACTORIAL HepG2 Assay for human Retinoid X Receptor beta (RXRb) (AID 2283013; active = hit-call score of the fitted dose curve at least 0.9, where 1 is the maximum)
Method in brief: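 Multiplexed TRANS reporter assay in HepG2; 24 h dosing; reporter mRNA by RT-PCR/CE fluorescence; gain-of-signal relative to DMSO.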

[10] = read-out: E-selectin (Homo sapiens) (UniProt P16581); assay: BSK_3C_Eselectin: BioMAP Diversity Plus: 3C Assay for Eselectin Biomarker Activity (AID 2283015); details: primary human endothelial cells (HUVEC); actives raise or lower the signal
Method in brief: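 Primary human umbilical vein endothelial cells (3C system) were dosed with chemical and cell-surface E-selectin measured by ELISA 24 h later. Bidirectional curve fitting used DMSO as negative control and baseline.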

[11] = read-out: Interleukin-1 alpha (IL1a), IL1A (gene 3552); assay: BSK_BE3C_IL1a: BioMAP Diversity Plus: BE3C Assay for Interleukin-1 alpha (IL1a) Biomarker Activity (AID 2283016); details: primary human bronchial epithelial cells; actives raise or lower the signal
Method in brief: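 Cultures of primary human bronchial epithelial cells receive test chemical. After 24 h, IL-1a is quantified by ELISA, while parallel wells are fixed in TCA and SRB-stained for total protein. Changes in either direction are fitted relative to DMSO.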

[12] = read-out: Monocyte Chemoattractant Protein-1 (MCP1), CCL2 (gene 6347); assay: BSK_3C_MCP1: BioMAP Diversity Plus: 3C Assay for Monocyte Chemoattractant Protein-1 (MCP1) Biomarker Activity (AID 2283017); details: primary human endothelial cells (HUVEC); actives raise or lower the signal
Method in brief: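 Primary human umbilical vein endothelial cells (3C system) were exposed to test chemical for 24 h, after which MCP-1 was quantified by ELISA. Activity was fitted bidirectionally against DMSO as negative control and baseline.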

[13] = read-out: Monocyte Chemoattractant Protein-1 (MCP1), CCL2 (gene 6347); assay: BSK_4H_MCP1: BioMAP Diversity Plus: 4H Assay for Monocyte Chemoattractant Protein-1 (MCP1) Biomarker Activity (AID 2283018); details: primary human endothelial cells (HUVEC); actives raise or lower the signal
Method in brief: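 Readout: MCP-1 ELISA on compound-treated HUVEC, sampled 24 h post-dosing. Baseline and negative control DMSO; bidirectional fit. Overt toxicity checked alongside by sulforhodamine B protein staining at time of biomarker measurement.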

[14] = read-out: Human Leukocyte Antigen - DR isotype (HLADR), HLA-DRA (gene 3122); assay: BSK_3C_HLADR: BioMAP Diversity Plus: 3C Assay for Human Leukocyte Antigen - DR isotype (HLADR) Biomarker Activity (AID 2283019); details: primary human endothelial cells (HUVEC); actives raise or lower the signal
Method in brief: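 Primary human umbilical vein endothelial cells (3C system) were dosed with compound and cell-surface HLA-DR was quantified by ELISA at 24 h. Activity was fitted bidirectionally against DMSO as negative control and baseline.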

[15] = target: Retinoic acid receptor RXR-alpha (Homo sapiens) (UniProt P19793); assay: ATG_RXRa_TRANS: Attagene TRANS-FACTORIAL HepG2 Assay for human Retinoid X Receptor alpha (RXRa) (AID 2283012; active = hit-call score of the fitted dose curve at least 0.9, where 1 is the maximum)
Method in brief: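 Cells (HepG2) carried transiently transfected GAL4-responsive reporter units. Following a 24 h chemical incubation, reporter mRNA induction was read via RT-PCR fragment analysis; DMSO served as negative control and baseline.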

[16] = target: human Thyroid Receptor alpha (THRa1), THRA (gene 7067) (UniProt P10827); assay: ATG_THRa1_TRANS: Attagene TRANS-FACTORIAL HepG2 Assay for human Thyroid Receptor alpha (THRa1) (AID 2283014; active = hit-call score of the fitted dose curve at least 0.9, where 1 is the maximum)
Method in brief: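 HepG2 cells transiently transfected with multiplexed GAL4-UAS reporter units for exogenous chimeric THRa1-Gal4; reporter mRNA measured 24 h after dosing by RT-PCR, 6-FAM labelling, HpaI digestion and capillary electrophoresis. Gain-of-signal fitted versus DMSO baseline.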

[17] = target: human RAR-related Orphan Receptor gamma (RORg), RORC (gene 6097) (UniProt P51449); assay: ATG_RORg_TRANS: Attagene TRANS-FACTORIAL HepG2 Assay for human RAR-related Orphan Receptor gamma (RORg) (AID 2283011; active = hit-call score of the fitted dose curve at least 0.9, where 1 is the maximum)
Method in brief: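 Readout: reporter transcript induction (RT-PCR, fluorescent primer extension, capillary electrophoresis) after 24 h compound exposure of transiently transfected HepG2 cells carrying a RORg-Gal4 chimera and GAL4-UAS reporters; DMSO served as baseline, with increasing signal fitted.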

[18] = target: human Peroxisome Proliferator-activated Receptor delta (PPARd), PPARD (gene 5467) (UniProt Q03181); assay: ATG_PPARd_TRANS: Attagene TRANS-FACTORIAL HepG2 Assay for human Peroxisome Proliferator-activated Receptor delta (PPARd) (AID 2283002; active = hit-call score of the fitted dose curve at least 0.9, where 1 is the maximum)
Method in brief: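 Multiplexed trans-activation format: HepG2 liver cells expressing exogenous NR-Gal4 chimeras and GAL4-UAS reporters were exposed for 24 h. Reporter mRNA was detected by RT-PCR with capillary electrophoresis fluorescence; activity fitted as gain of signal relative to DMSO.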

Measured: AC50

Chain of human Peroxisome Proliferator-activated Receptor alpha (PPARa), PPARA (gene 5465) (Q07869 whole entry, looked up, the tested form may be a part): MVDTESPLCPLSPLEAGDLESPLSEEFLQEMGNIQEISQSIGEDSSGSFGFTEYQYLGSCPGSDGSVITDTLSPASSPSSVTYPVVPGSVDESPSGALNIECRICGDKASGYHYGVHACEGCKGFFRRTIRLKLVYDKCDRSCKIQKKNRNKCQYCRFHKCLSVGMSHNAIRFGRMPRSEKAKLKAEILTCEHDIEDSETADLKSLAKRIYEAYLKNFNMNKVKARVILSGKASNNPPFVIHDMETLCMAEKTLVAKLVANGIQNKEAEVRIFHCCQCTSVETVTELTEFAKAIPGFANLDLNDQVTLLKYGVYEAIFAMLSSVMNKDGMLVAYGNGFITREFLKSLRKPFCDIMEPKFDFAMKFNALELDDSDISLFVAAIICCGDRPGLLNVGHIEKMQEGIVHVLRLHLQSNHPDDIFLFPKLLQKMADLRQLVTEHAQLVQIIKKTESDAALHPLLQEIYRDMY
Chain of Retinoic acid receptor RXR-alpha (Homo sapiens) (P19793 whole entry, looked up, the tested form may be a part): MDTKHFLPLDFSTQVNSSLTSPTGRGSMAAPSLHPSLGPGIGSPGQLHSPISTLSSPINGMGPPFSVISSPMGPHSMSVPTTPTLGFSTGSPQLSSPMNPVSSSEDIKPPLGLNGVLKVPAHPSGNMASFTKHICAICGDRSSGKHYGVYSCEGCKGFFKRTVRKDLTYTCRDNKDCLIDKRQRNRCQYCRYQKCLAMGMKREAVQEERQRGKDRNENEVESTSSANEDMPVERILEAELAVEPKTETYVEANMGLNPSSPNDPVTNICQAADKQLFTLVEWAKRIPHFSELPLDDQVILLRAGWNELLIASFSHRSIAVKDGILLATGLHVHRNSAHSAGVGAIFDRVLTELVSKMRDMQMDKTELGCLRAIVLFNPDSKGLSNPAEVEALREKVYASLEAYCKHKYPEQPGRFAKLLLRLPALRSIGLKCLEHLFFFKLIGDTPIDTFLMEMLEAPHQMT
Chain of human Thyroid Receptor alpha (THRa1), THRA (gene 7067) (P10827 whole entry, looked up, the tested form may be a part): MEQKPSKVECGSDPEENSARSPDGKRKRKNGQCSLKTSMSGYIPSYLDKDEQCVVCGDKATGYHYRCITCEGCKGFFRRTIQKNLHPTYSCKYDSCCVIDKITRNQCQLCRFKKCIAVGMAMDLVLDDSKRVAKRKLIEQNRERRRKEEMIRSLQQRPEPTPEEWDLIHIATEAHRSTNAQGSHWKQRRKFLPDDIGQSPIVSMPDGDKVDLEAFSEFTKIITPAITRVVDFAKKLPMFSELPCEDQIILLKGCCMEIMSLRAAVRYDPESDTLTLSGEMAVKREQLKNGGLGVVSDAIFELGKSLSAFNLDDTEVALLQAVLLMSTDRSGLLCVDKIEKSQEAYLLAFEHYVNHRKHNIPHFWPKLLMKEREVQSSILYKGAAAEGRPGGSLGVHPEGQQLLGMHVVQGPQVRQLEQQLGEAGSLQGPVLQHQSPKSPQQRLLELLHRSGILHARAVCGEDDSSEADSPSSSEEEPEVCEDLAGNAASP
Chain of human RAR-related Orphan Receptor gamma (RORg), RORC (gene 6097) (P51449 whole entry, looked up, the tested form may be a part): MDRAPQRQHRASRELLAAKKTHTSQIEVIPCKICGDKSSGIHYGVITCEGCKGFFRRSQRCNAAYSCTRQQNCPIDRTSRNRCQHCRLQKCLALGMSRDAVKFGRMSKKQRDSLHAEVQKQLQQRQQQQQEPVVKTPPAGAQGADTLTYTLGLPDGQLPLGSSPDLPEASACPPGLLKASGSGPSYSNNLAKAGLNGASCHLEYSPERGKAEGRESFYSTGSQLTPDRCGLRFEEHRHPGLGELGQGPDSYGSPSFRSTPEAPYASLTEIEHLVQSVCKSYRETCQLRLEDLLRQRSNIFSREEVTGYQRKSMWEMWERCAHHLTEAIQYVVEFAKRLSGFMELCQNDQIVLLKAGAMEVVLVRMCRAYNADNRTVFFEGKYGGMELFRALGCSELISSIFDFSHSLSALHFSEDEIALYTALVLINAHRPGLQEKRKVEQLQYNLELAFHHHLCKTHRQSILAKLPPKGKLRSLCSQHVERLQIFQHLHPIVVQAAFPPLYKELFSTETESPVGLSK
Chain of E-selectin (Homo sapiens) (P16581 whole entry, looked up): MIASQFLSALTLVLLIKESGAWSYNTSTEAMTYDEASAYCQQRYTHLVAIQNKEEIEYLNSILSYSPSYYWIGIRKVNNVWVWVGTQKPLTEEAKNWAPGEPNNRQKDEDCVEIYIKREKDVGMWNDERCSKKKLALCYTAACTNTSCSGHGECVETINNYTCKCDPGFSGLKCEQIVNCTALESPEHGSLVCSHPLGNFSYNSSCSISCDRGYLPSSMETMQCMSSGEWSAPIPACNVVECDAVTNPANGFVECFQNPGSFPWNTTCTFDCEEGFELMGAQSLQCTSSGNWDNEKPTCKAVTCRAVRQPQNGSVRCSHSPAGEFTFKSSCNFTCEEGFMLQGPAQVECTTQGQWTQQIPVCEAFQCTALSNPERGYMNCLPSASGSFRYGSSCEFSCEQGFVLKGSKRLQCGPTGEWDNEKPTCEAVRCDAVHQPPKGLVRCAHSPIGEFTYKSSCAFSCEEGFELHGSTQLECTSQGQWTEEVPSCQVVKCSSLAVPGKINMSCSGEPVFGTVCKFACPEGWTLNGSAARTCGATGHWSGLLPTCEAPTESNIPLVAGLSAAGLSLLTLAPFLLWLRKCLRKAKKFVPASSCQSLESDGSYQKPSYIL
Chain of human RAR-related Orphan Receptor beta (RORb), RORB (gene 6096) (Q92753 whole entry, looked up, the tested form may be a part): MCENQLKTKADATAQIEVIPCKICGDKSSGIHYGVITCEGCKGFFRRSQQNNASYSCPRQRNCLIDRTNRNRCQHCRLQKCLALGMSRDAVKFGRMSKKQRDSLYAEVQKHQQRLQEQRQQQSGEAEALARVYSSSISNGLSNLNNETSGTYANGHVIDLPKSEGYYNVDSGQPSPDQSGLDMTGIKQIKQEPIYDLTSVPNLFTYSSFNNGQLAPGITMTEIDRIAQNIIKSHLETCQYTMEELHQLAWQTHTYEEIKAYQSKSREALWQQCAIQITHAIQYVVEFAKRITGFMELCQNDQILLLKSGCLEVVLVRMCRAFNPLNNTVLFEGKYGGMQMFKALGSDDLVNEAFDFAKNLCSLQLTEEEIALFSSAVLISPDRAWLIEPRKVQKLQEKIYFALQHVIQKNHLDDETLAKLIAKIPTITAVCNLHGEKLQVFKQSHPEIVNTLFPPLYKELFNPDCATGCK
Chain of human Retinoid X Receptor beta (RXRb), RXRB (gene 6257) (P28702 whole entry, looked up): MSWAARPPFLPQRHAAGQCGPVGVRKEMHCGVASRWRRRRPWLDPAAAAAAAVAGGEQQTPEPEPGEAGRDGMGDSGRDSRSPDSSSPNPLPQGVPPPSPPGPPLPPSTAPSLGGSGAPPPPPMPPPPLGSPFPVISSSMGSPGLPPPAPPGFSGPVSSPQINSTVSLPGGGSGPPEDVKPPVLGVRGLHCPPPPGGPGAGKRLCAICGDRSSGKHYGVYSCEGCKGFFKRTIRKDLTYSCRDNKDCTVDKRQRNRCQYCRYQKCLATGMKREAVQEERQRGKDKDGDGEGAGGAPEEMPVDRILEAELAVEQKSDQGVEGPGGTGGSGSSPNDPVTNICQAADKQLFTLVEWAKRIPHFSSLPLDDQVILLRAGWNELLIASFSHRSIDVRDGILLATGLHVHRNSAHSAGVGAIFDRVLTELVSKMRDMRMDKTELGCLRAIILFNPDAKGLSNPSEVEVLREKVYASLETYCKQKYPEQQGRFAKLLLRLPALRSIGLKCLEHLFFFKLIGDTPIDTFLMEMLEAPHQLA
Chain of Nuclear receptor subfamily 1 group I member 2 (Homo sapiens) (O75469 whole entry, looked up, the tested form may be a part): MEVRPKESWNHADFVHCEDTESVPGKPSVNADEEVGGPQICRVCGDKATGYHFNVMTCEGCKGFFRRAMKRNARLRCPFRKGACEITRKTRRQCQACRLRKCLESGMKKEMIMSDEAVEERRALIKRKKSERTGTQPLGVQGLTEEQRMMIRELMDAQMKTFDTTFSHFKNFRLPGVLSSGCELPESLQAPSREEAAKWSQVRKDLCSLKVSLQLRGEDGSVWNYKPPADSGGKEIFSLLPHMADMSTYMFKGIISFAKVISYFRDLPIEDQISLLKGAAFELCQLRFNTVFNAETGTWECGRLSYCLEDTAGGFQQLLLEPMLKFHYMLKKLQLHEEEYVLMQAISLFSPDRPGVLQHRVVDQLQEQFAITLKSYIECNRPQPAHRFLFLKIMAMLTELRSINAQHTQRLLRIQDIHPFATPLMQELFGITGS
Chain of Peroxisome proliferator-activated receptor gamma (Homo sapiens) (P37231 whole entry, looked up, the tested form may be a part): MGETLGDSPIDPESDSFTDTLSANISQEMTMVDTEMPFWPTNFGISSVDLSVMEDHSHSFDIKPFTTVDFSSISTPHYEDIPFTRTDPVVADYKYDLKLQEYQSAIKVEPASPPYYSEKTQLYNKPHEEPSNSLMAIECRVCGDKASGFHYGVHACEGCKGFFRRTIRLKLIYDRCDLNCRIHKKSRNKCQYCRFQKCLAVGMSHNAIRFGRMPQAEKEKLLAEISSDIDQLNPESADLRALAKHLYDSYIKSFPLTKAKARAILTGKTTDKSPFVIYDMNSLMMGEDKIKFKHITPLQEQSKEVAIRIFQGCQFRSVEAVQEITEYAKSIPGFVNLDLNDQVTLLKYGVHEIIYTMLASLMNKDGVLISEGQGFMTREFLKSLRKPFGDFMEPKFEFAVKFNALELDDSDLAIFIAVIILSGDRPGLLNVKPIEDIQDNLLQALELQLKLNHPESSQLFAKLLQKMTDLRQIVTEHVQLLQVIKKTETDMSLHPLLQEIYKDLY
Chain of human Peroxisome Proliferator-activated Receptor delta (PPARd), PPARD (gene 5467) (Q03181 whole entry, looked up, the tested form may be a part): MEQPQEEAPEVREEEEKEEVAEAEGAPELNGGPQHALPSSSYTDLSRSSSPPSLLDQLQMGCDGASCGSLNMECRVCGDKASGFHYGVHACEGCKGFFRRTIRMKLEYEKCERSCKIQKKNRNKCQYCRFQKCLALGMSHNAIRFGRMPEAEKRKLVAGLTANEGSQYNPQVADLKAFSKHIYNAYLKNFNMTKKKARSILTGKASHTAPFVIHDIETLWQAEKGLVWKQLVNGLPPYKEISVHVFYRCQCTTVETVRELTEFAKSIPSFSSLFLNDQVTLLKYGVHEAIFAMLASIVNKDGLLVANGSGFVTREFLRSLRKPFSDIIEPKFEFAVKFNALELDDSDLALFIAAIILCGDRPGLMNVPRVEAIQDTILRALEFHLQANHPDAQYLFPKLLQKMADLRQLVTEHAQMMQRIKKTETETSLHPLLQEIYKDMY

CCOC(=O)C=Cc1ccccc1
inactive: [1] | [2] | [3] | [4] | [7] | [8] | [9] | [10] | [11] | [12] | [13] | [14]
active: [5] 25.4 µM | [6] 30.8 µM

CC1=CC(C)C(C=O)C(C)C1 (stereo not given) (tested in a mixture with another compound)
inactive: [1] | [2] | [3] | [4] | [5] | [6] | [8] | [15] | [16] | [10] | [11] | [12] | [13] | [14]

CCC(=O)OCC=Cc1ccccc1
active: [6] 16.7 µM
inactive: [1] | [3] | [4] | [5] | [17] | [15] | [9] | [10] | [11] | [12] | [13] | [14]

CCCO[Si](OCCC)(OCCC)OCCC
inactive: [1] | [18] | [3] | [4] | [5] | [6] | [17] | [15] | [9] | [10] | [11] | [12] | [13] | [14]

c1ccc(OCCOc2ccccc2)cc1
inactive: [1] | [18] | [3] | [4] | [6] | [8] | [15] | [16] | [10] | [11] | [12] | [13] | [14]

c1ccc(Sc2ccccc2)cc1
inactive: [3] | [5] | [6] | [15] | [16]
active: [1] 30.7 µM | [4] 27.6 µM | [9] 100 µM | [10] 29.9 µM | [11] 33.2 µM | [12] 29.1 µM | [13] 20 µM | [14] 30.3 µM

CC(=O)OC(C)(C)C1CC=C(C)CC1 (stereo not given)
active: [1] 33.3 µM | [4] 28.4 µM | [6] 33.8 µM | [10] 31 µM | [12] 31.3 µM | [13] 29.8 µM | [14] 31.3 µM
inactive: [2] | [3] | [5] | [8] | [15] | [9] | [11]

CC(=O)CCC=C(C)CCC=C(C)C
inactive: [2] | [3] | [4] | [17] | [15] | [9] | [16] | [10] | [11] | [12] | [13] | [14]
active: [1] 31.5 µM | [5] 36.6 µM | [6] 4.33 µM
